# Reference: PubChem BioAssay (NCI)
# This is part of a sample that, as a whole, favours compounds with a hit. Of some 83,000 tested, about 20% had one in any assay.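 Results are percent growth after 48 hours of single-concentration exposure. 100 means growth as in untreated cells, lower positive values show inhibition; negative values down to -100 show cell death.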 Unmarked numbers belong to inactive results. The source made the active and inactive calls. How the source made its calls: active means growth percent below 10; inactive means the rest.
# Experiments:
# [1] = tested on: HL-60(TB) leukemia; assay: NCI-60 one-dose screen, 48 h (100 = growth as untreated, 0 = no growth, -100 = all killed); conditions: 10 µM unless noted
# [2] = tested on: MDA-MB-468 breast; assay: as above; conditions: 10 µM unless noted
SMILES,growth [1],growth [2]
Cc1ccc(-c2cc(C(=O)N=Nc3c(O)[nH]c4ccc(Br)cc34)c3ccccc3n2)cc1,15.8%,–
CC(=O)c1cc(C(=O)N2c3ccccc3Sc3ccccc32)n2ccc(C)cc12,33.3%,–
COc1ccc2[nH]cc(-c3cc4nc(-c5cn(C)c6ncccc56)cc(N)n4n3)c2c1,-35.4% (active),–
Cn1cc(NC(=O)c2cc(NC(=O)c3ccc(/C=C/c4ccccc4)cc3)cn2C)cc1C(=O)NCCCN1CCOCC1,-37.6% (active),–
CCOc1ccc2[nH]c(=O)c(C(c3nnnn3CC3CCCO3)N3CCN(Cc4ccccc4)CC3)cc2c1 (centres undefined),149%,–
Cc1nc(Nc2ccccn2)sc1C1=NNC(c2ccccc2F)C1 (centres undefined),4.96% (active),–
COc1ccc(OC)c(Cn2cc(C#N)c(N)c2C(=O)c2ccc(Br)cc2)c1,20.7%,–
Fc1ccc(-c2csc(Nc3cccc(Nc4nc(-c5ccc(F)cc5)cs4)c3)n2)cc1,74.3%,–
CCCCSc1nc(Nc2ccc(S(N)(=O)=O)cc2)c(C#N)c(-c2cc(OC)c(OC)c(OC)c2)n1,-28% (active),–
Nc1cc(-c2cccc(C(=O)NCc3ccc4c(c3)OCO4)c2)ccn1,98.1%,–
COc1ccc(C(=O)/C=C/c2ccc3c(c2)OCCO3)cc1S(N)(=O)=O,95.1%,–
CCOc1ccc(/C=N/NC(=O)Cn2nc(Cc3ccc([N+](=O)[O-])cc3)c3onc(C)c3c2=O)cc1,81.5%,–
COc1cc2c(c(OC)c1OC)C(=O)CC(c1cccc(NC(=O)[C@@H](N)CC(C)C)c1)O2 (some centres undefined),96.6%,–
Cc1ccc(C(=O)C(c2c[nH]c3ccccc23)c2c[nH]c3ccccc23)cc1,17.2%,–
COc1cc(C2CC(c3ccc(F)cc3)=Nc3c(N)nc(N)nc3N2)ccc1Oc1nc(Nc2ccc(F)cc2)nc(N(C)C)n1 (centres undefined),14.4%,–
Cc1ccccc1[C@H]1C(C(=O)c2ccc(Cl)cc2)C2(N[C@@H]1c1ccccc1)C(=O)Nc1ccccc12 (some centres undefined),-18.1% (active),–
COc1ccc(N(C)c2cc(C#N)nc3ccccc23)cc1/C=C/C(=O)NO,-28.7% (active),–
Cn1cc(-c2cc(N)n3nc(-c4c[nH]c5ccccc45)cc3n2)c2cc(Br)cnc21,-66.7% (active),–
O=C(Nc1ccc(S(=O)(=O)N2CCCCC2)cc1)C(Cl)Cl,120%,–
CC1(C)CC[C@]2(C(=O)Nc3ccc(Br)cc3)CC[C@]3(C)C(=CCC4[C@@]5(C)C[C@@H](O)[C@H](O)[C@@](C)(CO)C5CC[C@]43C)C2C1 (some centres undefined),-13.2% (active),–
Cc1cccc(-c2nc(Nc3ccccc3C(=O)O)c3ccccc3n2)c1,39.4%,–
Cc1cccc(-c2nc(Nc3ccc(C)c(S(N)(=O)=O)c3)c3ccccc3n2)c1,26%,–
O=C1Nc2ccc(F)cc2/C1=C/C(=O)c1cc2ccccc2oc1=O,85.6%,–
COc1cccc2nc(Nc3ccc(F)c(NC(=O)c4ccc(CN5CCN(C)CC5)c(C(F)(F)F)c4)c3)ccc12,-73.1% (active),–
CC[C@H](C)[C@H](NC(=O)C12C3C4C1C1C2C3C41NC)C(=O)N(C)[C@H](C[C@@H](OC(C)=O)c1nc(C(=O)N[C@@H](Cc2ccccc2)C[C@H](C)C(=O)OC)cs1)C(C)C (some centres undefined),–,1.25% (active)
O=C(CBr)Nc1ccc(Cl)cc1,–,92.8%
O=C(c1ccc(F)cc1)C(c1c[nH]c2ccccc12)c1c[nH]c2ccccc12,41.8%,–
CC(C)CCC1(CCO)C(=O)NC(=S)NC1=O,–,108%
CC1(C)C(C(=O)c2cn(CCCCF)c3ccccc23)C1(C)C,–,103%
